Source: PubChem BioAssay
FEN1 inhibitor – qHTS Assay for the Inhibitors of Human Flap endonuclease 1 (FEN1); P39748; Recombinant FEN1 flap cleavage, fluorescence, 15 min; Potency, µM (highest dose often 114 µM), for inactives: at the highest dose activity change, negative = inhibition, actives largely listed as inhibitors; hit rate 0.35% among 390,000; further: nearly all actives have a fitted effect of over 65% in size
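Concentration–response screening of FEN1 (10 nM): 15 min compound preincubation at room temperature, reaction started with 50 nM substrate and read at 0 and 15 min. Corrected, normalized data were fitted by a four-parameter Hill equation.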
RECQ1 inh – qHTS Assay for Inhibitors of RecQ-Like Dna Helicase 1 (RECQ1). ATP-dependent DNA helicase Q1 (Homo sapiens), P46063. RECQ1 DNA unwinding, red fluorescence kinetic read. Potency, µM (top dose mostly 57.3 µM), without a hit: at the top dose activity, negative = inhibition, usual class: inhibitors. hit rate 0.54% among 240,000. AID 2549, 2010;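 further: plate controls were vehicle for no effect and no enzyme for full effect; nearly all actives have a fitted effect of over 30% in size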
Target sequence (P46063 whole entry, looked up): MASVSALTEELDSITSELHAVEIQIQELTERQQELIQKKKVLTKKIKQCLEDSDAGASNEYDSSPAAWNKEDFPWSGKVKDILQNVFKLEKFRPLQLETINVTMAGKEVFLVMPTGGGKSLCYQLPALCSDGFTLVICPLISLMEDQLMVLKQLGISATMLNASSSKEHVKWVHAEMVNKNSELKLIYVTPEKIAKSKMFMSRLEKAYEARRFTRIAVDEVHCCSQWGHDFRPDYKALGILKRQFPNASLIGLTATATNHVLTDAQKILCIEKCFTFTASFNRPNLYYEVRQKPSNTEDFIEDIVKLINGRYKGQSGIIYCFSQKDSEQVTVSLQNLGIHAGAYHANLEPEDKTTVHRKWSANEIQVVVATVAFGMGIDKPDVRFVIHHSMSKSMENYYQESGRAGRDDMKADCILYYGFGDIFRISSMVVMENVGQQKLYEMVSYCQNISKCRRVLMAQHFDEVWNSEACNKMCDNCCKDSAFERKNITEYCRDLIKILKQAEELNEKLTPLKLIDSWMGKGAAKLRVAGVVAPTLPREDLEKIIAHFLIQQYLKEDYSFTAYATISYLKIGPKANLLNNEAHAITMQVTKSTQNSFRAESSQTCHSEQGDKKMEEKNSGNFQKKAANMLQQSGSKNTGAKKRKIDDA
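50 nM RECQ1T1 preincubated 15 min with compound in Tris pH 8.0 buffer with MgCl2, DTT, Tween-20 and 2.5 ug/ml poly(dI-dC); started with 200 nM TAMRA/BHQ-2 forked duplex and 2 mM ATP. Unwinding read as fluorescence (525/598 nm), two reads 2 h apart.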
APE1 inh – qHTS Assay for Inhibitors of the Human Apurinic/apyrimidinic Endonuclease 1 (APE1) | recombinant APE1, TAMRA/BHQ-2 abasic DNA cleavage fluorescence | Potency, µM (series often up to 65.8 µM), for inactives: top-dose activity change, negative = inhibition, most hits filed as inhibitors | hit rate 0.35% among 350,000 | AID 2517, 2012;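 further: plate controls were vehicle for no effect and reference inhibitor for full effect; nearly all actives have a fitted effect of over 55% in size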
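Substrate: short duplex with […] THF abasic site, 5'-TAMRA and 3'-BHQ-2, 50 nM final. APE1 at 0.75 nM, preincubated 15 min RT with compound. Fluorescence increase from first to third read measured activity.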
BLM helicase inh – qHTS Assay for Inhibitors of Bloom's syndrome helicase (BLM); AID 2528, 2010; Potency, µM (series often up to 56.1 µM), for the others: at the highest dose activity change, negative = inhibition, most hits filed as inhibitors; hit rate 0.2% among 350,000; recombinant BLM DNA unwinding, fluorescence dequenching; RecQ-like DNA helicase BLM (Homo sapiens), P54132;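 further: plate controls were vehicle for no effect and no enzyme for full effect; nearly all actives have a fitted effect of over 35% in size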
TDP1 block – qHTS Assay for Inhibitors of Tyrosyl-DNA Phosphodiesterase (TDP1); Tyrosyl-DNA phosphodiesterase 1 (Homo sapiens), Q9NUW8; recombinant TDP1, AlphaScreen DNA substrate cleavage; Potency, µM (highest dose often 130 µM), for the others: at the top dose activity change, negative = inhibition, hits mostly inhibitors; hit rate 0.28% among 350,000; AID 485290, 2010; further: nearly all actives have a fitted effect of over 40% in size
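Steps: enzyme plus compound, 15 min RT; add biotin/phosphotyrosine-FITC oligonucleotide (15 nM final), react 5 min; add donor/acceptor beads (10 ug/ml final), 10 min; read AlphaScreen. Tdp1 at 1 nM final.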
An asterisk follows results filed as active; i = inactive; ? = inconclusive; . = no result given; [ ] = another dose, or the depositor's remark. Hits are enriched below; roughly 0.92% of the tested compounds scored in any of these assays. The call rests on the fitted dose curve; in most records, active means well fitted curve in the direction sought with a large enough effect; inconclusive means small, poorly fitted or top-dose-only effect, or another doubt; inactive means no such curve, though single readings can be large; an effect the other way counts as inactive or inconclusive. Unless noted, on the % scale 0 is the no-effect control and ±100 the full control effect; potency means the concentration at half of the fitted maximal effect.

SMILES | FEN1 inhibitor | RECQ1 inh | APE1 inh | BLM helicase inh | TDP1 block
CC1(C)C(/C=C/C=C/C=C/C=C2\N(CCCCS(=O)(=O)O)c3ccc4ccccc4c3C2(C)C)=[N+](CCCCS(=O)(=O)[O-])c2ccc3ccccc3c21 | 20µM* | . | . | ? | .
C#CCOCCOCCOCCNc1nc(N2CCN(C(=O)CCCCCCCCCCNC(=O)Cn3cc(C[C@@H](C)O)nn3)CC2)nc(N2CCN(C(=O)CCCCCCCCCCNC(=O)[C@H](CCCN=C(N)N)n3cc(C[C@@H](C)CC)nn3)CC2)n1 | 89µM* | . | ? | . | 9%
Cc1cc2c(N)cccc2nn1 | ? | -3% | -1% | 5.6µM* | -12%
Cc1cc2c(SCC(=O)Nc3cccc(O)c3)ncnc2s1 | 45µM* | . | . | . | .
Cc1ccc2c(c1)C/C(=C/c1ccc(N(C)C)cc1)C2=O | -24% | . | . | . | .
CC(=O)OC[C@@H]1O[C@H](C/C=N\OC[C@@H](O)COCc2ccco2)C=C[C@@H]1OC(C)=O | . | i[11.5 µM] | 12%[12.4 µM] | 0%[12.4 µM] | 6%[21 µM]
CCOC(=O)C1OC1C(=O)N[C@@H](CC(C)C)C(=O)NCCC(C)C (some centres not stated) | . | -16% | 1% | -2% | 6%
Cc1ccc(OCC(=O)c2c(N)n(C)c(=O)n(C)c2=O)c([N+](=O)[O-])n1 | ? | . | 15µM* | . | 3.2µM*
CCCCNC(=O)Cn1c(SCc2cccc(C)c2)nc2ccncc21 | -5% | . | . | . | 0%
COc1ccc2c(c1)C(c1ccccc1OC)CC(=O)O2 (configuration not stated) | . | -24%[81.1 µM] | -5% | 1%[75.6 µM] | 13µM*
Nc1c(N=Nc2ccc(-c3ccc(N=Nc4cc(S(=O)(=O)O)c5ccccc5c4N)cc3)cc2)cc(S(=O)(=O)O)c2ccccc12 | . | 10µM* | 32µM* | 4µM* | 20%
Cc1ccc(N(C)S(=O)(=O)c2ccc3c(c2)CCC(=O)N3)cc1C | . | . | . | . | -3%
O=C(CCCc1ccccc1)c1ccccc1 | -12% | . | 38% | -8% | 35µM*
COc1ccc(NC(=O)/C=C/c2ccc(Br)o2)cn1 | -24% | -28% | -5% | -24% | 20µM*
O=C(Cn1nnc(-c2cc(C(F)(F)F)cc(C(F)(F)F)c2)n1)NNC(=S)Nc1ccc(Cl)cc1 | -32% | 5% | -1% | 18µM* | -6%
COc1ccc(C(C)(C)C)cc1NC(=O)COC(=O)c1ccc([N+](=O)[O-])o1 | 25µM* | -4% | -4% | -4% | 10%
COc1ccc(/C=N/Nc2cc(C)nc3ccccc23)cc1 | 40µM* | . | -39% | -3% | 0%
COc1cc2nc(NC3CCN(C)CC3)nc(NC3CCN(C)CC3)c2cc1OC | 45µM* | . | . | . | .
COC(=O)C1CCN(C(=O)COC(=O)c2cc(-c3ccccc3)nc3ccc(OC)cc23)CC1 | -15% | . | ? | . | 28µM*
O=C1CC(=O)N(Cc2cccs2)C(=O)N1 | 16% | i | -5% | 0% | -9%
CC(=O)N1CCCc2cc(S(=O)(=O)N3CCCCC3)ccc21 | 15% | . | . | 2% | 5%
Cc1ccc(S(=O)(=O)c2cc3c(=O)n4ccccc4nc3n(Cc3ccco3)c2=N)cc1C | -5% | -8% | -1% | ? | 1%
COc1ccc(/C(O)=C2\C(=O)C(=O)N(Cc3ccco3)C2c2cc(OC)ccc2OC)cc1 (configuration not stated) | -19% | -8% | -3% | -8% | 4%
COc1ccc(NC(=O)Cn2c(=O)n(CCCCCC(=O)NCc3ccc4c(c3)OCO4)c(=O)c3sccc32)cc1Cl | 89µM* | . | . | -10% | 5%
CCn1c(=O)c([N+](=O)[O-])c(Cl)c2ccccc21 | ? | -3% | 0% | -5% | 3%
SMILES | FEN1 inhibitor | RECQ1 inh | APE1 inh | BLM helicase inh | TDP1 block
C=CCn1c(NC(=O)c2ccco2)c(S(=O)(=O)c2ccccc2)c2nc3ccccc3nc21 | . | -18% | 11% | -8% | 6%
O=C(O)CCCCCN1C(=O)/C(=C/c2cn(-c3ccccc3)nc2-c2cccs2)SC1=S | -9% | . | . | . | .
O=C1C=C(Nc2cccc3cccnc23)c2ccccc2C1=O | 50µM* | . | 1% | ? | 10%
CCN(CCO)c1ccc(NC(=S)Nc2cccc(S(=O)(=O)N(C)C)c2)cc1 | -11% | 40µM* | ? | -20% | 0%
Cc1cc(C(F)(F)F)nn1CC(=O)NNC(=S)Nc1ccc(Cl)cc1 | 0% | -2% | -5% | 0% | 12%
COc1ccc(OC)c(C2/C(=C(/O)c3ccccc3)C(=O)C(=O)N2Cc2ccco2)c1 (configuration not stated) | 45µM* | -2% | 4% | 4% | 0%
C/C=C(\C=C\[C@@H](C)C/C=C/CC/C=C/C=C\C[C@@H](OC)/C(C)=C\C=C(C)C)CC(=O)O | . | i | -4% | -12% | 6%
Cc1cc(N)ccc1N1CCCC1 | 40µM* | -21% | 2% | -16% | 4%
COCCn1c(=O)c(-c2cn(C)c3ccccc23)nc2cnc(Oc3cccc(Cl)c3)nc21 | . | i | 4% | 3% | .
CNc1ccc(C=C2C=CC=C2)cc1 | 1% | . | . | . | .
Cc1ccc(-c2nn(-c3ccccc3)cc2/C=C2\SC(=S)N(CC(=O)O)C2=O)cc1 | -18% | 0% | ? | -2% | 2%
Oc1ccc(N=Nc2c(O)ccc3ccccc23)cc1 | -21% | 35µM* | -12% | -22% | 10%
O=C(CCNS(=O)(=O)c1cccc(Cl)c1)OCC(=O)N1CCN(C(=O)c2ccco2)CC1 | -1% | . | -32% | . | -5%[56.1 µM]
CCOC(=O)C1CCCN(C(=O)c2cc(-c3ccco3)nc3ccccc23)C1 (configuration not stated) | 56µM* | . | 8.4µM* | . | .
CC(=O)Oc1ccc2cc(-c3nc4c(s3)CCc3ccccc3-4)c(=O)oc2c1 | -3% | . | . | . | -5%
O=C1[C@H]2O[C@@H]2[C@@H](O)[C@H]2[C@H]1CCn1c(=O)n(Cc3cc4c(cc3Cl)OCO4)c(=O)n12 | . | 3%[11.5 µM] | 34%[12.4 µM] | 6%[12.4 µM] | 3%[21 µM]
CC(C)(C)c1cc(=O)n(-c2ccccc2)[nH]1 | 4% | i | -9% | 18µM* | 3%
C/C(CCC(=O)OC[C@@H]1O[C@H](C#Cc2ccccc2)C=C[C@@H]1Oc1ccc(C)cc1)=N/OC[C@@H](O)[C@H]1O[C@H]2OC(C)(C)O[C@H]2[C@@H]1O | . | i[11.5 µM] | 11%[12.4 µM] | -5%[12.4 µM] | 7%[21 µM]
